Here are results for 14 compounds from PubChem BioAssay.

Broadly, the inhibition is the drop in the measured response relative to a control, in per cent.

Molecules are shown by their SMILES. Active and inactive are the calls of the source.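 The calls were made as follows, unless noted: active = inhibition at or above 50% at 10 µM; inactive = inhibition below 50%.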

A short description of test [1]: inhibitors of TNFa-induced NFkB p65 translocation, primary screen, imaging, HUVEC, MLSMR starter and 10KST1 sets (AID 438;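 active = inhibition above 20% together with a positive visual image hit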;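 also: compound added about 3h40 before a 20 min TNFalpha stimulation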;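 as to inhibition: signal is the nuclear over cytoplasmic p65 intensity ratio per well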). To be noted: HUVEC TNFa-induced p65 nuclear translocation; cell count: measured here: nuclei count (cytotoxicity indicator), at 2.08 µM; inhibition: at 2 µM, stronger effect = higher value, 0% TNFa-plus-vehicle, 100% no-TNFa wells.
Test [2] is described as follows: inhibitors of mutant huntingtin aggregation, primary screen, imaging, exon1htt(103Q)mCFP cells, high-content imaging (AID 483;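 active = visual image review flags a hit and inhibition of aggregation exceeds 20%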;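 also: compound exposure lasted 3 days before fixation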;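 as to nuclei count: percent of the per-plate median nuclei count of sample wells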). To be noted: exon1htt(103Q)mCFP cell line, aggregate imaging, at 2 µM; inhibition of aggregation: stronger effect = higher value; nuclei count: measured here: cell count, toxicity.
Test [3] is described as follows: inhibitors of E-selectin induction by TNFa, primary screen, imaging, HUVEC, immunofluorescence, MLSMR starter and 10KST1 sets (AID 487;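 active = visually confirmed hit in the image check and inhibition above 20%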;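 as to inhibition: signal is fraction of cell area covered by stained E-selectin grains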;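 as to nuclei count: 100% = median nuclei count of all wells on the same plate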). To be noted: HUVEC TNFalpha-induced E-selectin immunofluorescence imaging, at 2 µM; inhibition: stronger effect = higher value; nuclei count: measured here: cell number, toxicity.
Test [4] addresses Voltage-gated potassium channel subunit beta-2 (Rattus norvegicus) (UniProt P62483). Nature of the test: KvBeta enzyme negative modulators, primary screen, biochemical, NADPH fluorescence (AID 622;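 active = fluorescence slope higher than the sample average by over 3 SD, cut at about -0.22 in these data, passing the limit was not always enough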;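 also: slope of raw intensity against log time taken from 70 to 1610 s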). To be noted: recombinant KvBeta, 4-cyanobenzaldehyde reduction, at 10 µM, stronger effect = higher value.
For test [5] the target is unchanged. Nature of the test: KvBeta positive modulators, primary screen, biochemical, NADPH fluorescence (AID 623;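 active = NADPH fluorescence slope more negative than the mean of all samples by about 3 SD, 99.7% confidence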;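 also: fluorescence intensity change per second fitted from 20 to 320 s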). To be noted: Recombinant KvBeta, NADPH fluorescence decrease slope, 10 min; at 10 µM; stronger effect = lower value.
Test [6] has as its target Alpha-2C adrenergic receptor (Homo sapiens) (UniProt P18825). Nature of the test: modulators of alpha2C/GIRK thallium flux, primary screen, cell-based, HEK293 alpha2C/GIRK1/2 (AID 624;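 active = fluorescence slope after compound addition differing from the mean of all screened samples at 99.7% confidence, in either direction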;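 also: slope of fluorescence ratio to pre-addition baseline per second over 15 to 24 s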). To be noted: thallium flux BTC fluorescence, at 10 µM, actives lie on both sides.
A short description of test [7]: inhibitors of Sendai virus-induced IRF3 signaling, primary screen, TLR/RLR signaling modifier project, cell-based, Sendai virus stimulus, luciferase, 10K MLSCN set (AID 602276).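 Also: firefly luciferase from ISG56 promoter only with Renilla not read in this screen; 0% = Sendai virus plus DMSO and 100% = medium plus DMSO without virus.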 To be noted: HEK293 RL24 IRF3 luciferase reporter, at 10 µM, stronger effect = higher value. (In general: A reporter such as luciferase makes a cellular process visible.)
Test [8] can be described thus: inhibitors of poly I:C-induced TLR3 signaling, primary screen, cell-based, poly I:C stimulus, luciferase, 10K MLSCN set (AID 602277;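 active = inhibition of the reporter signal at or above 50%; inactive = inhibition below 50%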). The conditions noted are these: HEK293-TLR3 RL24 IRF3 luciferase reporter, at 10 µM, stronger effect = higher value.

Sequence of Alpha-2C adrenergic receptor (Homo sapiens) (P18825 whole entry, looked up): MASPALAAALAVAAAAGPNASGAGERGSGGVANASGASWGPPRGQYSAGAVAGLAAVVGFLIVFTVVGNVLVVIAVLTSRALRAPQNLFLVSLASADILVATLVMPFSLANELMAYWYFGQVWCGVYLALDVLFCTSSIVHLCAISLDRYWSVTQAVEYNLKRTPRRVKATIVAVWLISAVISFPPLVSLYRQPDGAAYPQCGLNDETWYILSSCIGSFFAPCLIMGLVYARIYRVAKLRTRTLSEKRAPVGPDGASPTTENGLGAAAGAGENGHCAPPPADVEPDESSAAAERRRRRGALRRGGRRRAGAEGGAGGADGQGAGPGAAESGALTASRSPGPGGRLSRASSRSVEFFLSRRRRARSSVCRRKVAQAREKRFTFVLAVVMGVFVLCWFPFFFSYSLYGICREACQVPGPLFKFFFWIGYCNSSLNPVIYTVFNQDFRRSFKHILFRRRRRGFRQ
Sequence of Voltage-gated potassium channel subunit beta-2 (Rattus norvegicus) (P62483 whole entry, looked up): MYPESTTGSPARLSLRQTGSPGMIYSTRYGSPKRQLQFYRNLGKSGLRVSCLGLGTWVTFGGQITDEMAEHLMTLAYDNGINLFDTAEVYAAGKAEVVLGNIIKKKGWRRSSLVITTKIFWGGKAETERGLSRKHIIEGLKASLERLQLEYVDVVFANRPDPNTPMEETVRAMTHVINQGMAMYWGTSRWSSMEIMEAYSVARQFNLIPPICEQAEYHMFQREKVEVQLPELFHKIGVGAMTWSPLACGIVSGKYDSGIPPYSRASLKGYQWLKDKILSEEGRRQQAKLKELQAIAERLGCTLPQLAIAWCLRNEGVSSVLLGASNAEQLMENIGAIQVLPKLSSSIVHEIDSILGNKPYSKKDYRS

On to `O=C(NC1CCCCCC1)c1c(F)c(F)c(F)c(F)c1F`, for which, in test [1], the cell count worked out at 448. Further, the inhibition is 1.8% (inactive) in test [1], 1.8% (inactive) in test [3], 1.12% (inactive) in test [7] and 12.3% (inactive) in test [8]. In addition, the inhibition of aggregation in test [2] is 3.9% (inactive). Further, the nuclei count in test [2] was 104%; in test [3] it was 118%. In test [4], the fluorescence slope was -0.299 (inactive). Also, the NADPH fluorescence slope in test [5] was -1.4e-05 (inactive). Further, the slope in test [6] is 0.00585 (inactive).
For `Cc1cc(C)c(C#N)c(SCC(=O)Nc2ccc(S(=O)(=O)Nc3onc(C)c3C)cc2)n1`, the cell count in test [1] came out at 607. Also, the inhibition is 2.9% (inactive) in test [1], -59.1% (inactive) in test [3], 9.61% (inactive) in test [7] and 24.3% (inactive) in test [8]. In test [2], the inhibition of aggregation was 3.9% (inactive). The nuclei count in test [2] came out at 103%; in test [3], 122%. Besides, the fluorescence slope in test [4] was -0.448 (inactive). In addition, the NADPH fluorescence slope in test [5] was 1.9e-05 (inactive). The slope in test [6] was 0.00553 (inactive).
On to `C=CCOC(=O)C1=C(C)NC(=O)NC1c1cn(-c2ccccc2)nc1-c1cccs1` (centres undefined), for which, in test [1], the cell count came to 663. For the same compound, the inhibition is -18.8% (inactive) in test [1], -7.6% (inactive) in test [3], 14.3% (inactive) in test [7] and 14.3% (inactive) in test [8]. In addition, the inhibition of aggregation in test [2] is 13.7% (inactive). The nuclei count in test [2] is 87.3%; in test [3], 110%. The fluorescence slope in test [4] is -0.332 (inactive). Besides, in test [5], the NADPH fluorescence slope is -5.4e-05 (inactive). Besides, in test [6], the slope is 0.00533 (inactive).
Take `Cc1cc(N2C(=O)C(O)=C(C(=O)c3ccc(C)o3)C2c2cccs2)no1` (centres undefined): the cell count in test [1] was 257. The inhibition in test [1] is -3.6% (inactive); in test [3], 12% (inactive); in test [7], -1.8% (inactive); in test [8], -26.2% (inactive). In addition, in test [2], the inhibition of aggregation is 13.3% (inactive). The results for the nuclei count in test [2] and in test [3] were 75.8% and 103%, respectively. In test [4], the fluorescence slope was -0.42 (inactive). Moreover, the NADPH fluorescence slope in test [5] was -1.8e-05 (inactive). In addition, in test [6], the slope is 0.00606 (inactive).
Regarding `CCOC(=O)N1CCN(Cc2nc3c(c(=O)n(C)c(=O)n3C)n2Cc2ccc(F)cc2)CC1`, the cell count in test [1] came to 697. Besides, the inhibition in test [1] was 0.3% (inactive); in test [3], -23.4% (inactive); in test [7], 16.7% (inactive); in test [8], 39.9% (inactive). For the same compound, the inhibition of aggregation in test [2] was -1.6% (inactive). Further, the figures for the nuclei count in test [2] and in test [3] were 91.7% and 123%, respectively. Besides, the fluorescence slope in test [4] is -0.557 (inactive). In test [5], the NADPH fluorescence slope is -3.3e-05 (inactive). The slope in test [6] is 0.00745 (inactive).
In the case of `O=C(Nc1ccon1)c1cc(-c2ccccc2)nc2ccccc12`, the cell count in test [1] was 364. In addition, the inhibition in test [1] is -8% (inactive); in test [3], -48.5% (inactive); in test [7] it was -24.1% (inactive); in test [8], 99.8% (active). In addition, in test [2], the inhibition of aggregation is 22.5% (inactive). Further, the values for the nuclei count in test [2] and in test [3] were 98.4% and 116%, respectively. In test [4], the fluorescence slope was -0.286 (inactive). The NADPH fluorescence slope in test [5] is -6.3e-05 (inactive). Moreover, the slope in test [6] was 0.00497 (inactive).
In the case of `CCn1ncc(C2=NOC(C(=O)Nc3ccc4c(c3)OCO4)C2)c1C` (centres undefined), the cell count in test [1] is 640. Further, the inhibition is -0.3% (inactive) in test [1], -156% (inactive) in test [3], -17.8% (inactive) in test [7] and -34% (inactive) in test [8]. Further, the inhibition of aggregation in test [2] is 0.2% (inactive). Also, the nuclei count was found to be 99.9% in test [2] and 112% in test [3]. For the same compound, the fluorescence slope in test [4] is -0.5 (inactive). In addition, the NADPH fluorescence slope in test [5] is -0.000277 (inactive). The slope in test [6] is 0.00345 (inactive).
Take `CC(=O)N1c2c(cc(Br)cc2S(=O)(=O)NCC2COc3ccccc3O2)CC1C` (centres undefined): the cell count in test [1] was 651. The inhibition in test [1] was -0.5% (inactive); in test [3] it was -47.6% (inactive); in test [7], 13.1% (inactive); in test [8], 10.4% (inactive). Moreover, the inhibition of aggregation in test [2] was 19.1% (inactive). In addition, the nuclei count in test [2] turned out to be 104%; in test [3], 116%. Moreover, the fluorescence slope in test [4] was -0.53 (inactive). Besides, in test [5], the NADPH fluorescence slope is -7.4e-05 (inactive). Also, the slope in test [6] is 0.00624 (inactive).
Turning to `CC1(C)CC(=O)CC(C)(C)N1OC(=O)c1ccccn1`, the cell count in test [1] was found to be 362. Further, the inhibition in test [1] was 1% (inactive); in test [3] it was -4.9% (inactive); in test [7], -2.81% (inactive); in test [8], 25.3% (inactive). In addition, the inhibition of aggregation in test [2] is -6.4% (inactive). Also, the nuclei count in test [2] stood at 97.7%; in test [3], 102%. In addition, the fluorescence slope in test [4] was -0.495 (inactive). Also, the NADPH fluorescence slope in test [5] is 2e-05 (inactive). Moreover, the slope in test [6] is 0.00619 (inactive).
As to `COc1ccccc1-c1cc(C(=O)Nc2cc(C)nn2-c2ccccc2)no1`, the cell count in test [1] was found to be 478. Further, the inhibition in test [1] is -9.3% (inactive); in test [3], 4.5% (inactive); in test [7], -1.99% (inactive); in test [8], 16% (inactive). The inhibition of aggregation in test [2] is -24.6% (inactive). Besides, the nuclei count in test [2] was 111%; in test [3] it was 109%. Besides, in test [4], the fluorescence slope was -0.381 (inactive). Further, the NADPH fluorescence slope in test [5] was -2e-05 (inactive). In addition, in test [6], the slope is 0.00489 (inactive).
With `NC(=O)CSCc1ccc(Br)cc1`, the cell count in test [1] turned out to be 313. The inhibition in test [1] is 8.3% (inactive); in test [3], -103% (inactive); in test [7] it was 11.5% (inactive); in test [8], 13.5% (inactive). For the same compound, in test [2], the inhibition of aggregation is 12.7% (inactive). Besides, the nuclei count in test [2] came out at 91.7%; in test [3] it was 105%. Also, in test [4], the fluorescence slope was -0.579 (inactive). The NADPH fluorescence slope in test [5] is -5e-05 (inactive). Further, the slope in test [6] is 0.00494 (inactive).
Turning to `COc1ccc(-c2c3c(=O)n(C)c(=O)n(C)c3cn2-c2cccc(OC)c2)cc1`, the cell count in test [1] stood at 430. The inhibition in test [1] is 5.2% (inactive); in test [3], -50.3% (inactive); in test [7] it was -0.838% (inactive); in test [8], 0.686% (inactive). The inhibition of aggregation in test [2] was 5.3% (inactive). Also, the values for the nuclei count in test [2] and in test [3] were 110% and 99.9%, respectively. For the same compound, the fluorescence slope in test [4] was -0.605 (inactive). The NADPH fluorescence slope in test [5] is 6.5e-06 (inactive). In addition, in test [6], the slope was 0.00638 (inactive).
Consider `CCOc1ccc(C2C(C(=O)OC)=CN(CCOC)C=C2C(=O)OC)cc1`, for which, in test [1], the cell count was determined as 298. Also, the inhibition in test [1] is 6% (inactive); in test [3] it was -6% (inactive); in test [7] it was -9.2% (inactive); in test [8] it was 7.51% (inactive). The inhibition of aggregation in test [2] is -3.4% (inactive). The nuclei count in test [2] is 105%; in test [3], 110%. Besides, the fluorescence slope in test [4] was -0.141 (inactive). In addition, in test [5], the NADPH fluorescence slope was -8.2e-06 (inactive). For the same compound, in test [6], the slope was 0.00651 (inactive).
Regarding `COc1ccc(S(=O)(=O)NCC(=O)N(CC(=O)NCC2CCCO2)c2ccccc2C)cc1` (centres undefined), the cell count in test [1] was 251. In addition, the inhibition was 2.2% (inactive) in test [1], -22.6% (inactive) in test [3], 19.2% (inactive) in test [7] and 18.4% (inactive) in test [8]. In addition, the inhibition of aggregation in test [2] is -8.4% (inactive). Besides, the nuclei count turned out to be 106% in test [2] and 96.9% in test [3]. For the same compound, the fluorescence slope in test [4] is -0.399 (inactive). Besides, the NADPH fluorescence slope in test [5] was -6.5e-06 (inactive). The slope in test [6] was 0.00632 (inactive).
